Rows were chosen to be rich in hits. Some 19% of all compounds tested hit in one or more screens of this group.
ELG1 DNA repair: ELG1-dependent DNA repair inhibition. actives 2.3% (n = 330,000). Potency, µM (doses to about 46.1 µM), inactives show at the highest dose activity change, negative = inhibition, most hits filed as inhibitors. HEK293T ELG1-luciferase reporter, luminescence, 16 h; DNA damage induced by 5-fluorouridine; also: potency is read from the fitted curve at half-maximal effect; nearly all actives have a fitted effect of over 55% in size
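Overnight (16 hr) co-exposure of 2,000 cells/well to 5-fluorouridine and compound at 37 °C preceded detection. Luciferase was quantified via ONE-Glo luminescence; loss of signal denotes inhibition.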
HT1080NT lethal: kills 2HG-producing HT-1080-NT fibrosarcoma cells; HT-1080-NT fibrosarcoma viability, CellTiter-Glo ATP luminescence, 48 h; Potency, µM (series often up to 46.1 µM), without a hit: top-dose activity, negative = less viability, usual class: cytotoxic; actives 1.6% (n = 360,000); AID 686970;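 also: NT is the 2HG producing partner of a matched IDH1 knockdown line; potency is read from the fitted curve at half-maximal effect; 0% = DMSO-treated cells and -100% = media-only wells without cells; nearly all actives have a fitted effect of over 55% in size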
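Viability of the 2HG-overproducing fibrosarcoma line after 48 hours of compound exposure at 37 degrees C was determined by luminescence with CellTiter-Glo, and concentration-effect curves were then fitted and categorized.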
IL1B secr inh: inflammasome signaling inhibition, IL-1 beta readout | THP-1 LPS/ATP IL-1B secretion, AlphaLISA, 16 h; stronger effect = lower value | activity change, % at 57.5 µM | actives 4.7% (n = 360,000); in the data active = activity change below about -50%; inconclusive = mostly about -30% to -49%
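THP-1 cells pretreated 1 hr with compounds (up to 57.5 uM final), then stimulated with LPS (250 ng/mL final) plus ATP (1.25 mM final); secreted IL-1B measured by AlphaLISA after 16 hr, decreased signal indicating inhibition.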
HT1080 IDH1KD tx: HT-1080 IDH1 knockdown cell toxicity (counter line); HT-1080 IDH1 knockdown viability, ATP luminescence, 48 h; Potency, µM (titrated, usually from 46.1 µM), without a hit: at the highest dose activity, negative = toxicity, most hits filed as cytotoxic; actives 2% (n = 360,000); AID 686971;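 also: potency is read from the fitted curve at half-maximal effect; 0% = DMSO wells and -100% = cell-free medium wells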
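Luminescent ATP read-out (CellTiter-Glo, 10 min at room temperature) after 48 h compound exposure at 37 °C gave viability of IDH1-knockdown HT-1080 cells. Activity was normalised to DMSO and cell-free wells, then fitted as concentration-response curves.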
TDP1 cell CPT: growth inhibition of DT40 Tdp1-/-;hTDP1 cells with camptothecin (screen for TDP1 inhibitors) | chicken DT40 Tdp1-/-;hTDP1 cells + 20 nM CPT, ATP luminescence, 48 h | Potency, µM (doses to about 46.2 µM), for inactives: at the top dose activity change, negative = growth inhibition, actives largely listed as inhibitors | actives 12% (n = 420,000); also: potency is read from the fitted curve at half-maximal effect; nearly all actives have a fitted effect of over 55% in size
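Chicken DT40 Tdp1-/- cells complemented with human TDP1, 400 cells/well, exposed to compounds plus 20 nM camptothecin for at least 48 h at 37 C; viability read as ATP content by CellTiter-Glo luminescence.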
DT40 TDP1 no CPT: qHTS for Inhibitors of human tyrosyl-DNA phosphodiesterase 1 (TDP1): qHTS in cells in absence of CPT; actives 15% (n = 420,000); DT40 Tdp1-/- hTDP1 cells, no CPT, ATP luminescence, 48 h; Potency, µM (titrated, usually from 46.2 µM), without a hit: at the top dose activity change, negative = growth inhibition, usual class: inhibitors; also: potency is read from the fitted curve at half-maximal effect; nearly all actives have a fitted effect of over 55% in size
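Camptothecin absent (DMSO only). Human TDP1-complemented DT40 knockout cells, 400 cells/well, 37 °C for minimum 48 hr; ATP measured via CellTiter-Glo, 30 min dark incubation, luminescence.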
Starred values were filed as active, the others as inactive. Unless noted, calls follow the shape of the dose curve; as a rule, active = well fitted curve in the direction sought with a large enough effect; inconclusive = small, poorly fitted or top-dose-only effect, or another doubt; inactive = no such curve, though single readings can be large; an effect the other way counts as inactive or inconclusive. Unless noted, % is scaled to controls: 0 for no effect and ±100 for the full control effect.

`Cc1ccc(-c2onc(C)c2C)cc1S(=O)(=O)N1CCOc2ccc(Cl)cc21` gave TDP1 cell CPT inconclusive and DT40 TDP1 no CPT 15µM*.
Cc1cc(=O)oc2c(C)c(OCC(=O)Nc3cccnc3)ccc12 was read as ELG1 DNA repair inconclusive, HT1080NT lethal 10%, IL1B secr inh -3, HT1080 IDH1KD tx 16%, TDP1 cell CPT 2% and DT40 TDP1 no CPT 4%.
Screening CCc1ccc(-c2cn3c(n2)sc2cc(C(=O)NC4CCCCC4)ccc23)cc1 returned TDP1 cell CPT 3.7µM* and DT40 TDP1 no CPT 6.5µM*.
`COc1cccc(C(=O)c2c[nH]c(C(=O)NCc3cccs3)c2)c1` gave ELG1 DNA repair -22%, HT1080NT lethal -4%, IL1B secr inh -62*, HT1080 IDH1KD tx 7%, TDP1 cell CPT -2% and DT40 TDP1 no CPT -22%.
Cc1ccc(NS(=O)(=O)c2cccc(C(=O)N3CCCCCC3)c2)cc1 was read as ELG1 DNA repair -12%, HT1080NT lethal -14%, IL1B secr inh -3, HT1080 IDH1KD tx -10%, TDP1 cell CPT inconclusive and DT40 TDP1 no CPT 21µM*.
Screening Cc1cccc(C)c1NC(=O)C1C(c2ccc3c(c2)OCO3)=Nc2ccccc2N1C(=O)c1ccccc1 (stereo not given) returned HT1080NT lethal -3%, IL1B secr inh -23, HT1080 IDH1KD tx -1%, TDP1 cell CPT 5.2µM* and DT40 TDP1 no CPT 1.5µM*.
For Cc1ccccc1CNC(=O)CCS(=O)(=O)c1cc2c3c(c1)CCN3C(=O)CC2 the results were TDP1 cell CPT -1% and DT40 TDP1 no CPT -7%.
For CCc1nc2ccc(C(=O)N3CCCC(C(N)=O)C3)cn2c1N(CCC(C)C)CCN(C)C (stereo not given) the results were HT1080NT lethal 16%, IL1B secr inh 0, HT1080 IDH1KD tx 13%, TDP1 cell CPT 4% and DT40 TDP1 no CPT -8%.
CCOc1ccccc1NC(=O)c1cc(S(=O)(=O)NC2CCCC2)ccc1F was read as TDP1 cell CPT -19% and DT40 TDP1 no CPT inconclusive.
Screening CCCCCCCC[N+](C)(C)CCCCCCCC returned TDP1 cell CPT 1.7µM* and DT40 TDP1 no CPT 1.5µM*.
For O=C(Cn1ncn2c(cc3cc(F)ccc32)c1=O)NC1CCCCC1 the results were TDP1 cell CPT 0% and DT40 TDP1 no CPT 0%.
`CCOC(=O)C1(Cc2ccc(Cl)cc2)CCN(C(=O)c2ccoc2)CC1` gave ELG1 DNA repair -10%, HT1080NT lethal 5%, IL1B secr inh -4, HT1080 IDH1KD tx 8%, TDP1 cell CPT -17% and DT40 TDP1 no CPT inconclusive.

From PubChem
